Drawing on PubChem BioAssay (NCI), this text covers growth for eight compounds.

This is part of a sample that, as a whole, favours compounds with a hit. Of some 83,000 tested, about 20% had one in any assay.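 Method: cells in 96-well plates; compound added at one concentration; 48 h incubation; percent growth measured; values under 10 scored active.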 A number with no mark means an inactive call. Calls of active or inactive are those of the source.

Common to all, as to assay: NCI-60 one-dose screen, 48 h (100 = growth as untreated, 0 = no growth, -100 = all killed)
Assay [1] relates to HT29 colon. The settings on record: 10 µM unless noted.
Assay [2] deals with SNB-75 CNS. The settings on record: 10 µM unless noted.
Assay [3] concerns SNB-19 CNS. The settings on record: 10 µM unless noted.
Assay [4] deals with U251 CNS. The settings on record: 10 µM unless noted.
Assay [5] relates to PC-3 prostate. The settings on record: 10 µM unless noted.
Assay [6] deals with SK-MEL-5 melanoma. The note with it: 10 µM unless noted.
Assay [7] concerns UACC-62 melanoma. The settings on record: 10 µM unless noted.
Assay [8] relates to LOX IMVI melanoma. The note with it: 10 µM unless noted.
The subject of assay [9] is SK-MEL-28 melanoma. The note with it: 10 µM.
For assay [10], the system named is SK-MEL-2 melanoma. The note with it: 10 µM unless noted.
For assay [11], the system named is EKVX NSCLC. The note with it: 10 µM unless noted.
Assay [12] concerns SN12C renal. The settings on record: 10 µM unless noted.
Assay [13] has as its system UO-31 renal. The note with it: 10 µM unless noted.
The test system of assay [14] is TK-10 renal. The note with it: 10 µM unless noted.
Assay [15] concerns ACHN renal. The note with it: 10 µM unless noted.
Assay [16] has as its system CAKI-1 renal. The note with it: 10 µM unless noted.
The subject of assay [17] is A498 renal. The settings on record: 10 µM unless noted.
Assay [18] deals with CCRF-CEM leukemia. The settings on record: 10 µM unless noted.
The test system of assay [19] is MOLT-4 leukemia. The note with it: 10 µM unless noted.
For assay [20], the system named is SR leukemia. The note with it: 10 µM unless noted.

For `O=C1/C(=C/c2ccc(O)cc2)COc2ccc(O)c(O)c21`, the growth was 44.6% in assay [1]; 29.6% in [2]; 46.9% in [3]; 9.17% (active) in assay [4]; 41.9% in assay [5]; 44.1% in assay [6]. For the same compound, the growth was 24.3% in assay [7]; -48.1% (active) in assay [8]; 52.7% in [9]; 85.2% in [10]; 71.5% in assay [11]; -4.74% (active) in assay [12]. Also, the growth was -88.5% (active) in [13]; 54.1% in assay [14]; -16.2% (active) in assay [15]; 6.4% (active) in assay [16]; 98.4% in assay [17]; 9.61% (active) in assay [18]. For the same compound, the growth in [19] is 4.43% (active); in assay [20], 12.7%.

With `Cc1ccc(N=NC2C(=O)N(c3ccc(Cl)cc3)N(c3ccc(Cl)cc3)C2=O)cc1`, the growth was 104% in assay [1]; 84.1% in assay [2]; 91.1% in [3]; 99% in assay [4]; 93.4% in [5]; 91.6% in [6]. The growth in assay [7] is 92.4%; in [8], 96.6%; in [9] it was 99.1%; in assay [10] it was 105%; in assay [11], 94.1%; in assay [12], 96.4%. Besides, the growth is 73.1% in assay [13]; 132% in [14]; 95% in assay [15]; 92.4% in assay [16]; 88.6% in assay [17]; 96.3% in [18]. Besides, the growth in assay [19] was 100%; in assay [20] it was 120%.

Turning to `CCOC(=O)c1sc(-c2ccc(OS(=O)(=O)C[C@]34CCC(CC3=O)C4(C)C)c(C=O)c2)nc1C`, the growth in [1] was 6.26% (active); in [2] it was -2.85% (active); in assay [3] it was 18%; in [4], -9.73% (active); in assay [5] it was 25.8%; in assay [6], 16.8%. The growth in assay [7] was 25%; in assay [8] it was -32.1% (active); in assay [9], 52.6%; in assay [10] it was 12.8%; in assay [11], 36.5%; in assay [12], 28.7%. For the same compound, the growth is 29% in [13]; 5.83% (active) in assay [14]; 39.8% in [15]; 0.933% (active) in assay [16]; -2.42% (active) in assay [17]; 11.7% in [18]. Besides, the growth was 4.72% (active) in [19] and 21.2% in [20].

With `CCOC(=O)c1sc(-c2ccc(OS(=O)(=O)c3ccccc3[N+](=O)[O-])c(C=O)c2)nc1C`, the growth was 110% in [1]; 73.4% in assay [2]; 76.1% in assay [3]; 43% in assay [4]; 70% in assay [5]; -57.3% (active) in assay [6]. The growth was 64% in assay [7]; -6.91% (active) in [8]; 79.4% in assay [9]; 86.6% in assay [10]; 92.3% in assay [11]; 3.63% (active) in assay [12]. For the same compound, the growth in assay [13] was 57.1%; in assay [14], 85.5%; in [15], 101%; in [16] it was 38.8%; in assay [17], -84.6% (active); in assay [18], 12.1%. Further, the growth in [19] is 9.88% (active); in assay [20] it was 9.06% (active).

`COc1ccc2c(c1)C=C1CSCC3=Cc4cc(OC)ccc4OC13O2`: the growth in assay [1] is 6.74% (active); in [2], 23.9%; in assay [3] it was 28.9%; in [4], 18.7%; in assay [5], 19.3%; in [6], 14%. Moreover, the growth is 14.2% in assay [7]; 24.1% in assay [8]; 60% in [9]; 52.6% in assay [10]; 40.3% in assay [11]; 28.2% in assay [12]. Further, the growth in assay [13] was 44.5%; in assay [14], 60.7%; in assay [15], 32.5%; in assay [16], 37.1%; in [17] it was 4.68% (active); in assay [18] it was 16.1%. Besides, the values for the growth in assay [19] and in assay [20] were 14.3% and 27%, respectively.

`COC(=O)/C(CCC=C(C)C)=C1\[C@@H](OC(C)=O)C[C@@]2(C)[C@H]1CC(=O)N[C@H]1[C@@]3(C)CCNC(=O)[C@@H](C)[C@@H]3CC[C@@]12C`: the growth in [1] was 102%; in assay [2] it was 96.2%; in assay [3], 98.6%; in assay [4], 102%; in [5] it was 97.8%; in assay [6], 95.4%. Besides, the growth in assay [7] was 96.3%; in assay [8], 97.9%; in [9], 106%; in assay [10], 106%; in assay [11], 98%; in assay [12], 98.9%. The growth in assay [13] was 81.9%; in assay [14], 99.5%; in assay [15], 101%; in assay [16], 95.5%; in assay [17] it was 109%; in assay [18], 104%. The growth in assay [19] is 99.5%; in assay [20], 103%.

Regarding `Nc1nc(-c2cnccn2)nn1-c1nc2ccccc2s1`, the growth in assay [1] is 99.7%; in assay [2] it was 96.4%; in assay [3], 98.2%; in assay [4] it was 93.5%; in assay [5] it was 99.4%; in assay [6], 92.2%. For the same compound, the growth in assay [7] is 101%; in assay [8], 105%; in assay [9], 104%; in [10], 99.5%; in [11] it was 94.6%; in assay [12], 101%. Further, the growth in assay [13] was 99.6%; in [14] it was 117%; in assay [15], 108%; in assay [16], 96.8%; in [17] it was 118%; in [18], 97.4%. The figures for the growth in assay [19] and in assay [20] were 94.7% and 98.4%, respectively.

In the case of `COc1ccc(N(C)c2nc(N)nc3sc4c(c23)CCCC4)cc1`, the growth in assay [1] is -4.37% (active); in [2], 51.3%; in assay [3], 23.8%; in assay [4] it was 15.8%; in assay [5], 27%; in assay [6] it was -24.9% (active). The growth in assay [7] was 42.9%; in assay [8] it was 22.6%; in [9], 55%; in assay [10] it was 16.6%; in assay [11], 61%; in assay [12], 24.2%. Further, the growth in [13] is 38.5%; in assay [14] it was 45.1%; in [15] it was 26.7%; in [16], 25.6%; in assay [17], 0.565% (active); in assay [18], 9.1% (active). The results for the growth in [19] and in [20] were 11.6% and 6.49% (active), respectively.
